This passage reports inhibition results from PubChem BioAssay AID2069 (Sanford-Burnham Center for Chemical Genomics, 2009).

The structures appear in SMILES notation. Hit rate of the full screen: of about 1,200 compounds, about 210 (18%) were called active. Rule as the data show it: active = inhibition above about 30%; inactive = the rest. This excerpt belongs to a sample that is enriched for actives.

The nature of the experiment: HTRF signal interference by compounds, confirmation, artefact control for SUMOylation inhibitor project, biochemical, uHTS (AID 2069). Particulars: HTRF interference counterscreen, fluorescence, at 35 µM, stronger effect = higher value. (In general: In TR-FRET formats the signal depends on donor and acceptor labels being close together.)
As usually defined, the inhibition is the drop in the measured response relative to a control, in per cent. For `COCCCn1c(N)c(C(=O)Nc2ccccc2)c2nc3ccccc3nc21`, the inhibition is 7.4% (inactive).
Then `Cc1ccsc1C(=O)C1CCCN(Cc2ccc(-n3cccn3)cc2)C1` (stereo unspecified), with 30.6% (active).
As to `CC(=O)c1ccc2c(c1)C1C(Cl)C(Sc3ccccc3[N+](=O)[O-])CC1C(c1ccccc1[N+](=O)[O-])N2` (stereo unspecified), the inhibition was -3.55% (inactive).
In the case of `CCCNC(=O)c1c(N)n(CC2CCCO2)c2nc3ccccc3nc12` (stereo unspecified) it was 42% (active); in that of `COCCNC(=O)c1c(NC(=O)c2ccco2)n(Cc2ccccc2)c2nc3ccccc3nc12`, 17.8% (inactive); in that of `CN1CCC2(CC1)C(C#N)=C(N)NC(S)=C2C#N`, 76.5% (active).
Then `Nc1c(C(=O)NCCCc2ccccc2)c2nc3ccccc3nc2n1Cc1cccs1`, with 8% (inactive); and `CCCCn1c(NS(=O)(=O)c2ccccc2)c(C(=O)OCC)c2nc3ccccc3nc21`, with 70.9% (active).
Then `CC(C)CCn1c(N)c(C(=O)NCc2cccs2)c2nc3ccccc3nc21`, with 15.4% (inactive); and `CCCCn1c(NS(=O)(=O)c2ccc(C)cc2)c(C(=O)OCC)c2nc3ccccc3nc21`, with 58% (active).
`Cn1c(O)c(/C=C2\N=c3ccccc3=C2CCNC(=S)NC2CC2)c(=O)n(C)c1=O`: the inhibition is 13.3% (inactive).
Turning to `Nc1c(C(=O)NC2CCCC2)c2nc3ccccc3nc2n1CC1CCCO1` (stereo unspecified), the inhibition was 27.9% (inactive).
In the case of `COc1ccc(OC)c(N2C(=O)NC(=O)/C(=C/c3ccc([N+](=O)[O-])s3)C2=O)c1` it was -8.75% (inactive); in that of `CN1C[C@H](CO)C=C2c3cccc4[nH]cc(c34)C[C@H]21`, 36.9% (active); in that of `CCCCn1c(N)c(C(=O)OCC2CCCO2)c2nc3ccccc3nc21` (stereo unspecified), 28.1% (inactive).
In the case of `CCCCNC(=O)c1c(N)n(CCCOC)c2nc3ccccc3nc12` it was 30.9% (active).
With `CCCCn1c(NC(=O)c2ccco2)c(C(=O)OCC)c2nc3ccccc3nc21`, the inhibition is 22.1% (inactive).
In the case of `O=C(O)c1ccc2c(c1)C1C(Cl)C(Sc3ccccc3[N+](=O)[O-])CC1C(c1cccc([N+](=O)[O-])c1)N2` (stereo unspecified) it was -6.5% (inactive).
Then `CCCCCn1c(N)c(C(=O)NCc2cccs2)c2nc3ccccc3nc21`, with 12.7% (inactive); and `CCCNC(=O)c1c(N)n(Cc2ccc3c(c2)OCO3)c2nc3ccccc3nc12`, with 9.15% (inactive); and `COCCNC(=O)c1c(N)n(CCC(C)C)c2nc3ccccc3nc12`, with 34.7% (active).
Then `Cc1ccccc1-n1c(O)c(/C=N/NC(=O)c2ccccc2O)c(=O)[nH]c1=S`, with 3.4% (inactive).
`Cc1[nH]n(-c2ccccc2)c(=O)c1C(c1ccc([N+](=O)[O-])cc1)c1c(C)[nH]n(-c2ccccc2)c1=O`: the inhibition is -5.95% (inactive).
Then `O=c1[nH]c(O)c(/C=C2/C=CC(c3cc(Cl)ccc3Cl)=N2)c(=O)[nH]1`, with 18.3% (inactive).
Take `COCCCn1c(N)c(C(=O)NCCC(C)C)c2nc3ccccc3nc21`: the inhibition is 24.1% (inactive).
Then `O=C(N/N=C/c1c(O)n(Cc2ccco2)c(=O)[nH]c1=O)c1ccccc1O`, with 22.9% (inactive); and `O=C1NC(=O)N(Cc2ccco2)C(=O)/C1=C\c1cccn1CCOc1ccc(Cl)cc1`, with -5.15% (inactive); and `COc1cc(Cn2c(N)c(C(=O)NCc3ccco3)c3nc4ccccc4nc32)cc(OC)c1OC`, with 11.6% (inactive).
Consider `O=C(O)c1cccc2c1NC(c1cccc([N+](=O)[O-])c1)C1CC(Sc3ccccc3[N+](=O)[O-])C(Cl)C21` (stereo unspecified), for which the inhibition was 26.1% (inactive).
As for `CN1CCc2nc3sc(C#N)c(N)c3c(-c3cccs3)c2C1`, the inhibition was 14.3% (inactive).
Then `CC(C)OCCCNC(=O)c1c(N)n(CC2CCCO2)c2nc3ccccc3nc12` (stereo unspecified), with 51.1% (active).
Regarding `O=C(c1cccn2c(=O)c3ccc(Cl)cc3nc12)N1CCC2(CC1)OCCO2`, the inhibition is 48.9% (active).
Then `COc1cc(C(c2c(C)[nH]n(-c3ccccc3)c2=O)c2c(C)[nH]n(-c3ccccc3)c2=O)cc(OC)c1OC`, with 3.8% (inactive).
For the compound `CCC(C)NC(=O)c1c(N)n(Cc2ccc3c(c2)OCO3)c2nc3ccccc3nc12` (stereo unspecified), the inhibition is 24.4% (inactive).
As for `CCCCn1c(N)c(C(=O)NCc2cccs2)c2nc3ccccc3nc21`, the inhibition was 9.9% (inactive).
Then `CCN(CC)c1ccc([N+](=O)[O-])c2cccnc12`, with -11.9% (inactive); and `O=C(O)CCn1cc(C=C2C(=O)NC(=O)NC2=O)c(-c2ccc(Br)cc2)n1`, with -3.4% (inactive).
Then `COc1ccc(Cc2nccc3cc(OC)c(OC)cc23)cc1OC`, with -2.9% (inactive).
Then `CC(C)CCNC(=O)c1c(N)n(CC2CCCO2)c2nc3ccccc3nc12` (stereo unspecified), with 30.4% (active); and `O=c1[nH]c(O)c(/C=C2\C=Nc3ccc(OCc4ccccc4)cc32)c(=O)[nH]1`, with 8.25% (inactive); and `Cc1cc(/C=C2\C(=O)NC(=O)N(Cc3ccccc3)C2=O)c(C)n1-c1ccc(Cl)c(C(=O)O)c1`, with 34.7% (active).
For the compound `N#C/C(=C(/O)c1ccc(S(=O)(=O)N(CCCl)CCCl)cc1)c1nc2ccccc2[nH]1`, the inhibition is 28.4% (inactive).
In the case of `O=C1NC(=S)NC(=O)C1=Cc1cccn1-c1ccc(O)cc1` it was 21.8% (inactive); in that of `O=C1NC(=O)N(Cc2ccco2)C(=O)/C1=C/c1ccc(-c2cccc([N+](=O)[O-])c2)o1`, 14.7% (inactive); in that of `CC(C)CNC(=O)c1c(N)n(Cc2ccc3c(c2)OCO3)c2nc3ccccc3nc12`, 15.9% (inactive).
Regarding `CCOCCCn1c(N)c(C(=O)Nc2sc3c(c2C(=O)OC)CCCC3)c2nc3ccccc3nc21`, the inhibition was -2.4% (inactive).
Consider `CN1CCN(c2ccc3nccnc3c2)CC1`, for which the inhibition is 40.9% (active).
Then `CC(C)[C@H]1C(=O)N2CCC[C@H]2[C@]2(O)O[C@](NC(=O)[C@@H]3C=C4c5cccc6[nH]cc(c56)C[C@H]4N(C)C3)(C(C)C)C(=O)N12`, with 12.3% (inactive); and `COCCCn1c(N)c(C(=O)OCCOC)c2nc3ccccc3nc21`, with 29.9% (inactive); and `CCC(C)NC(=O)c1c(N)n(CC2CCCO2)c2nc3ccccc3nc12` (stereo unspecified), with 32.5% (active).
With `CCC(C)NC(=O)c1c(N)n(CCCOC)c2nc3ccccc3nc12` (stereo unspecified), the inhibition is 36.5% (active).
Then `Cc1c(CC(=O)N2C[C@H]3C[C@@H](C2)c2cccc(=O)n2C3)c(=O)oc2c(C)c(O)ccc12`, with 50.5% (active); and `CC(C)CCNC(=O)c1c(N)n(Cc2ccc3c(c2)OCO3)c2nc3ccccc3nc12`, with 19.7% (inactive); and `CN1CCN(c2ccc(S(C)(=O)=O)cc2[N+](=O)[O-])CC1`, with -0.45% (inactive).
`CCOC(=O)c1c(NC(=O)c2c(N)n(CCCOC)c3nc4ccccc4nc23)sc2c1CCCC2`: the inhibition is -0.35% (inactive).
In the case of `O=C(O)CC1OCC=C2CN3CCC45C6=CC(=O)C(=O)C([N+](=O)[O-])=C6NC4C1C2CC35` (stereo unspecified) it was 60.8% (active); in that of `CC(=O)c1ccc2c(c1)C1C(Cl)C(Sc3ccccc3[N+](=O)[O-])CC1C(C(=O)O)N2` (stereo unspecified), 5.25% (inactive); in that of `COCCCn1c(N)c(C(=O)NCc2ccco2)c2nc3ccccc3nc21`, 34.1% (active).
For `COc1ccc(Cn2c(N)c(C(=O)NCc3ccco3)c3nc4ccccc4nc32)cc1`, the inhibition is 11.2% (inactive).
Then `c1ccc2c(NC3=NCCS3)cccc2c1`, with -3.5% (inactive).
Then `CCCCn1c(N)c(C(=O)OCCOC)c2nc3ccccc3nc21`, with 28.8% (inactive).
